Screens (PubChem)
The sample as a whole holds a higher share of hits than the screen did.
Sm TGR block: qHTS Assay for the Inhibitors of Schistosoma Mansoni Peroxiredoxins; AID 485364, 2010; Potency, µM (doses to about 114 µM), for the others: top-dose activity change, negative = inhibition, actives largely listed as inhibitors; Schistosoma mansoni thioredoxin glutathione reductase (TGR), Q962Y6; purified TGR, DTNB reduction, TNB absorbance 405 nm; actives 3% (n = 360,000); also: potency is read from the fitted curve at half-maximal effect; % is scaled to controls: 0 for no effect and ±100 for the full control effect; nearly all actives have a fitted effect of over 60% in size
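First, TGR (20 nM dispensed) and NADPH were mixed with compound. Second, a 15 min room-temperature incubation followed. Third, further NADPH and then DTNB were added to start the reaction. Finally, TNB absorbance was monitored kinetically.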
Cycloheximide cs: Cycloheximide Counterscreen for Small Molecule Inhibitors of Shiga Toxin; cell reporter, cycloheximide protein synthesis inhibition counterscreen; max response, %; actives 12% (n = 300,000); AID 2314, 2010; in the data active = max response mostly above about 13%, no sharp cut-off; inactive = mostly below about 14%; also: read at 38.3 µM for the half of the compounds with a filed dose; 0% is about no effect
Giardia FBPA inh: qHTS Assay for Inhibitors of Fructose-1,6-bisphosphate Aldolase from Giardia Lamblia; AID 2451, 2010; A8B2U2; actives 0.71% (n = 290,000); Potency, µM (top dose mostly 59.6 µM), without a hit: at the top dose activity, negative = inhibition, most hits filed as inhibitors; purified Giardia FBPA; also: potency is read from the fitted curve at half-maximal effect; % is scaled to controls: 0 for no effect and ±100 for the full control effect; nearly all actives have a fitted effect of over 55% in size
Target sequence (A8B2U2 whole entry, looked up): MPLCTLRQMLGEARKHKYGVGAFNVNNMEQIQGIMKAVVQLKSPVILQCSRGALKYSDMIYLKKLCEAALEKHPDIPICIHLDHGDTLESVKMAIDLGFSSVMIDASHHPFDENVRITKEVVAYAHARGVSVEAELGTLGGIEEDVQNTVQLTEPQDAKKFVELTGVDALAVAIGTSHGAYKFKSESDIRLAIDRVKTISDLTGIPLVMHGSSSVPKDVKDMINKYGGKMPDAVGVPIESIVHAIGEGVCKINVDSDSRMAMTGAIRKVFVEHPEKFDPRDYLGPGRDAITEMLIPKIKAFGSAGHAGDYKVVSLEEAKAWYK
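40 nM FBPA preincubated 10 min at RT with compound (up to 57.5 uM final), then substrate plus GAPDH/TPI/NAD/arsenate coupling and diaphorase/resazurin added. Fluorescence read after 20 min at RT, 525/598 nm.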
TbPYK inhibitor: qHTS of Trypanosoma Brucei Inhibitors; pyruvate kinase (Trypanosoma brucei), Q57TT1; TbPYK enzyme, Kinase-Glo Plus ATP luminescence, 45 min; Potency, µM (doses to about 76.8 µM), without a hit: at the top dose activity, negative = inhibition, usual class: inhibitors; actives 0.12% (n = 410,000); AID 624173, 2012; also: potency is read from the fitted curve at half-maximal effect; % is scaled to controls: 0 for no effect and ±100 for the full control effect; nearly all actives have a fitted effect of over 50% in size
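Luminescence from Kinase-Glo Plus, added after a 45-minute room-temperature reaction, served as the end-point read-out. The enzyme and substrate were preincubated with compound before ADP (130 uM final) initiated turnover. Concentration-effect curves came from normalized qHTS data.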
LmPK inhibitor: qHTS Assay for Inhibitors of Leishmania Mexicana Pyruvate Kinase (LmPK); Q27686; purified LmPK, Kinase-Glo ATP luminescence, 1 h; Potency, µM (titrated, usually from 57.5 µM), inactives show at the highest dose activity change, negative = inhibition, actives largely listed as inhibitors; actives 0.37% (n = 290,000); AID 1721, 2009; also: potency is read from the fitted curve at half-maximal effect; % is scaled to controls: 0 for no effect and ±100 for the full control effect
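Kinase-Glo luminescence read after 1 h RT reaction of 0.1 nM LmPK with 0.5 mM PEP and 0.1 mM ADP. Activity scaled between uninhibited and enzyme-free controls.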
Shiga inhibitor: A qHTS for Small Molecule Inhibitors of Shiga Toxin; inhibition, % at 38.7 µM; AID 2315, 2010; Vero cells, Shiga toxin protein synthesis inhibition reporter; actives 9.2% (n = 290,000); in the data active = inhibition mostly above about 28%, no sharp cut-off; inactive = mostly below about 43%; also: 0% is about no effect
* hit, by the source's call; [ ] = another dose, or the depositor's remark. Unless noted, calls follow the shape of the dose curve; as a rule, active = well fitted curve in the direction sought with a large enough effect; inconclusive = small, poorly fitted or top-dose-only effect, or another doubt; inactive = no such curve, though single readings can be large; an effect the other way counts as inactive or inconclusive.

Screening CC1=NN(c2ccccc2)C(=O)C1/C=C1\C(=O)NC(=O)N(c2cc(C)cc(C)c2)C1=O (configuration not stated) returned Sm TGR block -35.3%, Cycloheximide cs 4.1, Giardia FBPA inh 25.1%, TbPYK inhibitor 2.9%, LmPK inhibitor 3.6% and Shiga inhibitor 17.5.
Screening CSc1ccccc1OCc1cc(C(=O)N(C)Cc2ccc3nsnc3c2)no1 returned Sm TGR block 0.1%, Cycloheximide cs 52.3*, Giardia FBPA inh -8.8%, TbPYK inhibitor -6.9%, LmPK inhibitor -1.0% and Shiga inhibitor 100.3*.
Screening Cc1ccc(N=Nc2ccc(C)cc2NC(=O)Nc2ccccc2F)cc1 returned Sm TGR block 0.2%, Cycloheximide cs 46.2*, Giardia FBPA inh -6.9%, TbPYK inhibitor 1.8%, LmPK inhibitor -2.8% and Shiga inhibitor 33.8.
For O=[N+]([O-])c1ccccc1CNCCc1c[nH]c2ccccc12 the results were Sm TGR block -16.8%, Cycloheximide cs -1.1, Giardia FBPA inh inconclusive, TbPYK inhibitor -11.9%, LmPK inhibitor 2.0% and Shiga inhibitor -2.1.
Screening C=CCn1c(CNC(=O)c2ccccc2F)nnc1SCC(=O)N1CCOCC1 returned Sm TGR block 7.4%, Cycloheximide cs -1.6, Giardia FBPA inh -0.9%, TbPYK inhibitor -18.3%, LmPK inhibitor 0.3% and Shiga inhibitor -4.9.
`Cc1ccc2nc(NCc3ccccc3)[nH]c2c1` gave Sm TGR block -3.3%, Cycloheximide cs 34.2*, Giardia FBPA inh 4.4%, TbPYK inhibitor -0.1%, LmPK inhibitor 2.6% and Shiga inhibitor 90.7*.
O=C(NC(=S)Nc1ccc(Cl)cn1)C12CC3CC(CC(C3)C1)C2 was read as Sm TGR block 0.0%, Cycloheximide cs 14.9*, Giardia FBPA inh -1.7%, TbPYK inhibitor -2.3%, LmPK inhibitor -3.8% and Shiga inhibitor 45.6.
Screening O=C(COc1ccc(F)cc1)NCC(c1ccc(Cl)cc1)N1CCCCC1 (configuration not stated) returned Sm TGR block 6.2% and TbPYK inhibitor 0.3%.
Screening CCn1c2ccccc2c2nc3cc(C(=O)O)ccc3nc21 returned Cycloheximide cs 34.8*, Giardia FBPA inh -18.4%, TbPYK inhibitor -16.9%, LmPK inhibitor 3.2% and Shiga inhibitor 126.2*.
For COc1ccc(N(Cc2cc(=O)[nH]c3ccccc23)C(=O)CCl)cc1 the results were Sm TGR block 7.94µM*, Cycloheximide cs -0.5, Giardia FBPA inh -7.6%, TbPYK inhibitor 3.0% and LmPK inhibitor 4.4%.
For CCOc1ccc(S(=O)(=O)NCC(c2ccco2)S(=O)(=O)c2ccc(F)cc2)cc1 (configuration not stated) the results were Sm TGR block 0.316µM* and TbPYK inhibitor -0.2%.
O=C1NN=C2CCCCCC12 (configuration not stated) was read as TbPYK inhibitor 5.5%.
`O=C(NCCC1=CCCCC1)C1CCN(C(=O)c2ccc(Cl)cc2)CC1` gave Sm TGR block 0.1%, Cycloheximide cs 30.6*, Giardia FBPA inh 0.4%, TbPYK inhibitor -0.1%, LmPK inhibitor 0.6% and Shiga inhibitor 66.5*.
For CSc1nnc(C)c(=O)n1COC(=O)/C=C/c1ccc2c(c1)OCO2 the results were Sm TGR block 25.1µM*, Cycloheximide cs 13.2, Giardia FBPA inh 1.6%, TbPYK inhibitor -3.6%, LmPK inhibitor 0.5%[11.5 µM] and Shiga inhibitor 40.7.
For O=C(NCC(c1ccco1)S(=O)(=O)c1ccc(Cl)cc1)c1ccc(C(F)(F)F)cc1 (configuration not stated) the results were Sm TGR block 0.891µM* and TbPYK inhibitor -0.8%.
For Cc1cc(C(F)(F)F)n2nc(-c3ccc(Br)cc3)cc2n1 the results were Sm TGR block 5.2% and TbPYK inhibitor -1.1%.
Screening Cc1ccc(-n2cnc3cc(C(=O)NCc4ccccc4Cl)ccc32)c(C)c1 returned Sm TGR block 6.5% and TbPYK inhibitor -1.7%.
`CCOc1ccc(-c2cn(-c3ccc(OC)cc3)c(SCC(=O)Nc3ccccc3Cl)n2)cc1` gave Sm TGR block -1.0% and TbPYK inhibitor 1.4%.
Cc1csc(CNC(=O)c2cc(COc3c(C)cccc3C)on2)n1 was read as Sm TGR block -3.8%, Cycloheximide cs 10.8, Giardia FBPA inh -6.9%, TbPYK inhibitor 2.7%, LmPK inhibitor 2.9% and Shiga inhibitor 15.8.
`O=C(Nc1nccs1)c1ccc(Br)s1` gave Sm TGR block -0.7%, Cycloheximide cs 54.3*, Giardia FBPA inh -6.0%, TbPYK inhibitor 2.1%, LmPK inhibitor -0.1% and Shiga inhibitor 60.4*.
CCOc1ccc(C(=O)Nc2ccc3c(c2)OCCO3)cc1OC was read as Sm TGR block -1.4%, Cycloheximide cs 19.7*, Giardia FBPA inh -8.2%, TbPYK inhibitor 4.9%, LmPK inhibitor -21.8% and Shiga inhibitor 62.9*.
For C/C(Cn1nnc([N+](=O)[O-])n1)=N\NC(=O)c1ccc(O)cc1O the results were Sm TGR block -29.5%, Cycloheximide cs 69.0*, Giardia FBPA inh inconclusive, TbPYK inhibitor -10.7%, LmPK inhibitor 3.4% and Shiga inhibitor 72.1*.
For COc1ccc(NC(=O)c2cccc(OC(=S)N3CCOCC3)c2)cc1 the results were Sm TGR block 10.7%, Cycloheximide cs 6.3, Giardia FBPA inh -7.1%, TbPYK inhibitor -0.6%, LmPK inhibitor -5.6% and Shiga inhibitor 21.5.
For COc1ccc(-c2nc(CSCC(=O)NC3CCCc4ccccc43)c(C)o2)cc1OC (configuration not stated) the results were Sm TGR block 0.0%, Cycloheximide cs -0.9, Giardia FBPA inh -1.1%, TbPYK inhibitor 0.8%, LmPK inhibitor 3.2% and Shiga inhibitor -12.4.
O=C(O)CCN1C(=O)/C(=C\c2ccc(-c3nc4ccccc4s3)o2)SC1=S was read as Sm TGR block 50.1µM*, Cycloheximide cs 9.7, Giardia FBPA inh -24.7%, TbPYK inhibitor -13.4%, LmPK inhibitor 6.3% and Shiga inhibitor 9.3.
Screening COc1cc(CN2CCN(CCCSc3cc(C(C)(C)C)c(O)c(C(C)(C)C)c3)CC2)cc(OC)c1OC returned Cycloheximide cs -1.7, Giardia FBPA inh -10.9% and Shiga inhibitor -1.7.
Screening Cc1nc(SCc2ccc(O)c([N+](=O)[O-])c2)n[nH]1 returned Sm TGR block -11.9%, Cycloheximide cs -1.9, Giardia FBPA inh inconclusive, TbPYK inhibitor -11.7%, LmPK inhibitor -0.8% and Shiga inhibitor -9.0.
CCC/C=C(\CCC)C(NS(=O)(=O)c1ccccc1)c1ccc(C(F)(F)F)cc1 (configuration not stated) was read as Giardia FBPA inh -8.8%.
